Sampled rows, rich in hits. Any-hit rate of the full collection: about 1.5%.
VHR inh abs – inhibitors of human VHR1 phosphatase (DUSP3); AID 1654; P51452; 0.52% of 290,000 active; inhibition, % at 13.3 µM; recombinant VHR phosphatase, pNPP absorbance; in the data active = inhibition above about 50%
Target sequence (P51452 whole entry, looked up): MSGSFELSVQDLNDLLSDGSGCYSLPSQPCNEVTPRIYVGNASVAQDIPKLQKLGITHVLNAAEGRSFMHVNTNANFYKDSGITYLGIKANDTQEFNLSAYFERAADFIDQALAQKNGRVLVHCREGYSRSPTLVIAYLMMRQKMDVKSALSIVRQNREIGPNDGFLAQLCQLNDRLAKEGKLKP
TcdB GH inh – inhibitors of Clostridioides difficile toxin B glycohydrolase. TcdB glycohydrolase enzymatic assay, plate reader. inhibition, % at 9.99 µM. 0.24% of 350,000 active. AID 652162; in the data active = inhibition above about 10%
PrPC surface inh – inhibitors of human cell surface prion protein PrPC. 0.43% of 370,000 active. TR-FRET read-out. inhibition, % at 13.8 µM. P04156; in the data active = inhibition above about 24%; also: 0% = median of the test wells and 100% = reference compound wells
SSB-PriA inh – inhibitors of Klebsiella pneumoniae PriA binding to SSB C-terminal tail; 0.6% of 430,000 active; AlphaScreen SSBct-PriA binding, biotinylated peptide; AID 1272365; inhibition, % at 33 µM; in the data active = inhibition mostly above about 37%, no sharp cut-off; inactive = mostly below about 20%;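 also: plate controls were negative control peptide for no effect and reference peptide for full effect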
Vc quorum ag-1 – quorum light induction in luxS cqsA deficient V. cholerae | 0.16% of 350,000 active | activation, % at 18.7 µM | V. cholerae BH1578 lux reporter, luminescence, 6 h | AID 588436; in the data active = activation mostly above about 9.7%, no sharp cut-off
CCHFV vOTU inh – blocks the CCHF virus ovarian tumor domain protease. inhibition, % at 11.5 µM. 0.55% of 370,000 active. CCHFV vOTU protease, Pep-AMC fluorescence; in the data active = inhibition above about 30%; also: 0% = vehicle wells with enzyme and 100% = no enzyme wells
Vc quorum ag-2 – inducers of V. cholerae quorum light production without autoinducers | shares compounds with Vc quorum ag-1 | V. cholerae BH1578 lux reporter, luminescence, 6 h | activation, % at 50 µM | 620 tested, under 10 active | AID 602243; call rule not given here
Active calls of the source: *; i = inactive; / = no result shown; + = active, no number.

SMILES	VHR inh abs	TcdB GH inh	PrPC surface inh	SSB-PriA inh	Vc quorum ag-1	CCHFV vOTU inh	Vc quorum ag-2
O=C(Nc1nc(-c2ccccn2)cs1)C1CC1c1ccco1 (centres undefined)	/	/	/	98.8*	/	/	/
COc1ccccc1NC(=O)COc1ccc2c(c1)OCO2	1.6	-2.2	10.7	-14.2	104.5*	3.3	212.5
C=CCNc1nc(-c2ccccn2)nnc1-c1ccccc1	20.1	/	20.6	-8.6	0.6	15.4	/
Cn1c(SCc2ccccc2)nnc1-c1ccc2c(c1)OCO2	-12.0	/	-2.3	-7.8	-0.7	5.8	/
CCOC(=O)CC(=O)Nc1nnc(C(C)C)s1	4.3	/	1.4	-24.5	16.7*	-6.5	0.0
COc1ccc(NC(=O)NCCn2ncccc2=O)cc1	/	/	/	-6.0	/	/	/
CCN1CCN(CC(O)COCCOc2ccccc2Br)CC1 (centres undefined)	/	/	/	-55.0	/	/	/
CCOc1cn2c(cc1=O)C(=O)N(CCNC(=O)c1cc(=O)c3ccccc3o1)CC2	/	/	/	-7.0	/	/	/
Cc1ccc(-n2ncc3c(N4CCC[C@H](C)C4)ncnc32)c(C)c1	/	/	/	-16.0	/	/	/
CCN(CC)CCN(C(=O)c1ccc(C(=O)c2ccccc2)cc1)c1nc2c(C)cccc2s1	/	/	/	15.0	/	/	/
COc1ccc2nc(N(CCN(C)C)C(=O)c3ccc(C(=O)c4ccccc4)cc3)sc2c1	17.5	0.5	-3.4	49.8*	0.4	1.8	/
CSc1ccccc1NC(=O)COc1ccc(S(=O)(=O)N2CCCC2)cc1	-8.6	/	3.3	-12.3	12.5	10.5	0.1
Cc1cccc(Nc2ccc(S(=O)(=O)N3CCOCC3)cc2[N+](=O)[O-])c1	/	-1.3	-30.2	37.2	-0.2	29.0	/
O=C(c1cccnc1)N1CCN(c2nnnn2-c2ccccc2)CC1	/	/	/	-3.0	/	/	/
CC1(C)NC(=O)N(CCOCCOc2ccc3ccccc3c2Br)C1=O	14.0	/	-24.7	-19.8	14.3	-2.4	0.7
Cc1cccc(Nc2nc(N)c([N+](=O)[O-])c(NCCO)n2)c1	-2.8	0.8	-21.4	0.0	i	5.6	/
CCOC(=O)c1c(NC(=O)c2cccs2)sc(C)c1CC	13.6	/	0.5	-19.8	114.3*	4.4	1.3
CCCn1c(=N)c(C(=O)NC2CCCC2)cc2c(=O)n3cccc(C)c3nc21	17.7	/	-25.7	-1.3	16.7*	-206.5	/
CC(=O)N1CCc2c(sc(NC(=O)c3ccccc3NS(=O)(=O)c3ccc(C)cc3)c2C(N)=O)C1	/	/	/	-20.0	/	/	/
CCc1cc(=O)n(CCNC(=O)NCCOc2ccccc2)cn1	/	/	/	-7.0	/	/	/
COc1ccc2[nH]c(=O)c(CN(C(=O)c3cccnc3)c3cccc(C)c3)cc2c1	-14.1	-0.2	0.6	-10.9	-0.5	-1.8	/
Cc1noc(C)c1C(=O)OCC(=O)c1c[nH]c2ccccc12	17.7	/	2.8	-5.7	12.5	16.3	0.2
COCCNc1nc2c(c(=O)n(Cc3ccc(OC)cc3)c(=O)n2C)n1C	-10.2	/	-6.0	-0.9	14.3	-1.8	0.3
Cc1ccc2nc(SCc3nnc(-c4ccccc4Br)o3)[nH]c2c1	17.2	/	4.0	-3.9	12.5	5.6	0.3
CC(=O)c1c(N2CCC(C(N)=O)CC2)nc(=S)n(-c2ccccc2)c1C	17.3	/	-1.1	-19.2	6.6	1.5	0.2
SMILES	VHR inh abs	TcdB GH inh	PrPC surface inh	SSB-PriA inh	Vc quorum ag-1	CCHFV vOTU inh	Vc quorum ag-2
NC(=O)Cn1c(CO)cnc1SCC(=O)NCc1ccc2c(c1)OCO2	/	/	/	-2.0	/	/	/
O=C(NC[C@@H](c1cccs1)N1CCc2ccccc2C1)NC1CCCCC1	/	/	/	2.0	/	/	/
COc1ccc(C(=O)NCC(OC)c2ccc(Cl)s2)cc1F (centres undefined)	/	/	/	-4.0	/	/	/
CCCn1nnnc1NCc1ccc(SC)cc1	5.8	-4.7	7.2	-3.2	/	-2.5	i
Fc1ccc(NCc2cn3ccccc3n2)cc1	-2.1	/	-0.3	14.4	16.7*	6.7	0.7
CC(=O)NNC(=O)CCn1c2c(c3ccccc31)CCCC2	8.5	-0.2	2.0	0.3	-0.9	-15.1	/
COC(=O)CSc1cccc2cccnc12	/	/	/	37.9	/	/	/
COc1cccc(CC(=O)Nc2cc3nc(-c4ccccc4)oc3nc2C)c1	/	/	/	-15.0	/	/	/
O=C(NCCC1=CCCCC1)C(=O)Nc1c2c(nn1-c1ccc(F)cc1)CSC2	/	/	/	-11.0	/	/	/
CCCCn1nnnc1NCc1cccnc1	22.7	/	-2.6	-3.3	i	10.6	/
Cc1onc(-c2ccccc2Cl)c1C(=O)Nc1ccc2c(c1)CN(C(=O)C1CC1)CC2	/	/	/	-3.0	/	/	/
O=C(NCc1ccco1)C1(c2cccs2)CCCC1	/	/	/	-10.0	/	/	/
CC1Oc2ccc(Br)cc2CN(Cc2ccc(F)cc2F)C1=O (centres undefined)	/	/	/	-9.0	/	/	/
O=C(COc1ccc(Cl)cc1Cl)Nc1nnc(-c2ccc(Cl)cc2Cl)s1	/	/	/	-16.0	/	/	/
COC(=O)c1cc(C(=O)OCC(=O)c2ccc3c(c2)NC(=O)CO3)cc([N+](=O)[O-])c1	/	1.6	-3.6	-0.7	14.3	-5.9	9.6
O=C(N1CCN(c2ccccc2)CC1)C(F)(F)C(F)(F)F	-5.0	/	7.1	-9.3	i	-11.8	/
O=C(OC1CCN(c2ncc(C(F)(F)F)cc2Cl)CC1)c1ccc(Cl)cc1	10.5	/	3.5	-24.8	12.5	-4.8	-0.2
COC(=O)N1CCC(CNC(=O)Nc2ccc(Cl)c(Cl)c2)CC1	/	/	/	-21.0	/	/	/
CCOC(=O)N1CCN(C(=S)NCCOC)CC1	18.1	/	-3.2	-5.4	12.5	-1.4	0.0
CCCc1ccc2oc(C(=O)N(Cc3ccncc3)CC3CCCO3)c(C)c2c1 (centres undefined)	-1.6	1.0	9.8	-16.9	12.5	2.4	0.4
Cc1cc(=O)n(CC(=O)N2CCc3ccccc32)c(-c2ccncc2)n1	/	/	/	-21.0	/	/	/
Cc1ccc(N2C(=O)C(CN(C)C)C2c2ccccc2)cc1 (centres undefined)	20.2	/	-5.9	7.7	16.7*	-3.2	2.1
COc1ccc(NS(=O)(=O)c2cccc(C(=O)N3CCCC(C)C3)c2)cc1 (centres undefined)	/	2.2	-5.7	-12.0	19.3	-7.2	0.0
COC(=O)Cc1c(C)c2ccc(OC(=O)c3ccccc3)cc2oc1=O	8.7	/	-2.3	-12.0	12.5	-288.2	0.2
O=S(=O)(Cc1ccco1)[C@H]1CCN(S(=O)(=O)c2ccccc2Br)C1	/	/	/	1.0	/	/	/
CCCCNC(=O)C[C@H]1C[C@@]2(C(=O)OC)C(=C[C@H](C(C)C)O[C@@H]2C2CC2)N(CCC2=CCCCC2)C1=O	/	/	8.5	/	/	17.8	/
